TEAD-YAP inh – TEAD-YAP interaction inhibition; HEK-TIYL cells, TEAD-Gal4/YAP UAS-luciferase luminescence; actives 1.4% (n = 640,000); AID 1259422; inhibition, % at 9.12 µM; in the data active = inhibition above about 32%;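 note: 0% = median of test compound wells and 100% = reference inhibitor wells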
FBW7 act – human FBW7 E3 ligase activation, primary screen; AlphaScreen FBW7–phospho-cyclin E peptide binding, activator screen; normalized activity (activation), % at 26.1 µM; AID 1259310; Q969H0; actives 0.13% (n = 650,000); in the data active = normalized activity above about 1.9%;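 note: purified mutant Fbw7 with reduced substrate affinity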
MITF primary – human MITF inhibition, primary screen; actives 0.91% (n = 650,000); inhibition, % at 2.6 µM; O75030; AlphaScreen MITF homodimerization, bead proximity signal; in the data active = inhibition above about 50%;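 note: 0% = vehicle wells with protein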
Target sequence (O75030 whole entry, looked up): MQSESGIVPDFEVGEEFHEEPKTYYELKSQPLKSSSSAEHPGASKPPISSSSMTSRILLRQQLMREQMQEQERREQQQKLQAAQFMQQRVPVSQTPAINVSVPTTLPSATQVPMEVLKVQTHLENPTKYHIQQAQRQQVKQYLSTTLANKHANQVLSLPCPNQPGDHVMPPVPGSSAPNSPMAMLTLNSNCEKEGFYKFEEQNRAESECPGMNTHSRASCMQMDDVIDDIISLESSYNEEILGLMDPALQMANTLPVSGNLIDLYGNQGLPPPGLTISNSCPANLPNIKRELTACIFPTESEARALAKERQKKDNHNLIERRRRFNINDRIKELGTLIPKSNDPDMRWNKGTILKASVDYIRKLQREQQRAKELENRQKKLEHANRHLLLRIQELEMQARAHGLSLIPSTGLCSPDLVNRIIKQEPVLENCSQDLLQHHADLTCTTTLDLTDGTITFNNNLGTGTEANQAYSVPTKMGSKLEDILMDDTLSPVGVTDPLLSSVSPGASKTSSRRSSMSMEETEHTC
GPR151 activ – activates the human receptor GPR151; PathHunter beta-arrestin GPR151 cells, luminescence; activation, % at 11.2 µM; actives 1% (n = 650,000); in the data active = activation above about 4.9%;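 note: 0% = median of compound wells and 100% = cells with positive control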
GPR151 confirm – confirmation of human GPR151 activators; GPR151 PathHunter beta-arrestin cells, luminescence, 90 min; % of EA-reagent control over plate median; shares compounds with GPR151 activ; AID 1508609; 6,700 tested, under 10 active; activation, % at 11.2 µM;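 active = mean percent activation across replicates above the confirmation screen cutoff of 4.91%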
GPR119 ag – counter-screen for GPR151 activators: effect on human GPR119 | shares compounds with GPR151 activ | GPR119 PathHunter beta-arrestin cells, luminescence, 90 min; 0 = compound-well median, 100 = enzyme-acceptor control | activation, % at 11.2 µM | actives 0.3% (n = 6,700);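 active = mean percent activation in the counterscreen above 29.09%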;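 note: counterscreen on off-target GPR119 to flag nonselective hits from the GPR151 activator screen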
Active calls of the source: *; x = no result given; ! = a repeat was not active. An excerpt weighted towards active compounds, which were near 3.4% of everything screened.

SMILES	TEAD-YAP inh	FBW7 act	MITF primary	GPR151 activ	GPR151 confirm	GPR119 ag
COc1cccc(N2C(=O)CN(C(=O)CCc3c(C)n[nH]c3C)CC2C)c1 (stereo unspecified)	-9	0	-10	1	x	x
NC(=O)NC(c1ccccc1)c1ccccc1Br (stereo unspecified)	9	0	-4	0	x	x
CCOC(=O)C(C)(C)Sc1nnc(COc2cccc(OC)c2)n1CC	-3	0	-9	0	x	x
S=C(NCc1ccccn1)Nc1cccc(Cl)c1	-41	0	-2	10.0*	1	9
N#C/C(=C\Nc1ccc(F)c([N+](=O)[O-])c1)c1nc(-c2cccc([N+](=O)[O-])c2)cs1	-3	0	-8	8.8*	-1	4
CC(C)C12CN3CC(C(C)C)(CN(C1)C3c1ccccc1Cl)C2=O (stereo unspecified)	-6	0	4	0	x	x
c1ccc(CSc2nnc(SCc3ccccn3)s2)nc1	-62	0	2	0	x	x
O=C(Nc1cc(SCCO)cc([N+](=O)[O-])c1)c1ccc2c(c1)OCO2	2	0	-9	1	x	x
C=CCOc1ccc(/C=C2\C(=O)NC(=O)N(C)C2=O)cc1Br	4	0	14	5.7*	1	8
COC(=O)c1c(NC(=O)c2ccc3c(c2)OCO3)sc(C(=O)N2CCCCC2)c1C	0	0	3	7.5*	1	8
O=[N+]([O-])c1ccc(C2=Nn3c(nnc3-c3cccnc3)SC2)cc1	7	0	-7	2	x	x
O=C(CCl)NC1(C(F)(F)F)Oc2ccccc2O1	-2	0	6	0	x	x
COc1ccc(-c2n[nH]c(=S)n2Cc2ccco2)cc1OC	-7	0	-13	1	x	x
CCCN(CCC)S(=O)(=O)c1ccc(NS(=O)(=O)c2ccc(F)cc2)cc1	6	0	3	6.1*	0	-14
COc1cc(CCN2C(=O)N[C@@H](c3cccc(C(F)(F)F)c3)C(C(C)=O)=C2C)cc(OC)c1OC	x	0	-27	0	x	x
CCOC(=O)C1CCN(C(=O)/C(=C/c2cccc([N+](=O)[O-])c2)c2ccccc2)CC1	-1	0	12	8.7*	0	-13
CC(Oc1c(Cl)cccc1Cl)C1=NCCN1 (stereo unspecified)	7	1	-1	4.9*!	0	2
O=S(=O)(c1ccccc1)N1N=C(c2ccccc2)CC1c1ccco1 (stereo unspecified)	20	0	10	5.4*	0	-2
CCN1CCN(C(=O)CCc2nnc3ccc(N4CCC(C)CC4)nn23)CC1	-13	0	-8	1	x	x
O=C(/C=C/c1cc([N+](=O)[O-])ccc1O)Nc1cccc(Br)c1	-2	0	-2	5.6*	0	1
CC(=O)Nc1ccc(S(=O)(=O)c2ccc(NC(C)=O)c([N+](=O)[O-])c2)cc1[N+](=O)[O-]	5	1	15	7.5*	1	10
Cc1cc([N+](=O)[O-])nn1CC(=O)Nc1sc2c(c1C#N)CCC(C)C2 (stereo unspecified)	5	0	8	-2	x	x
CCCCCn1c(=O)[nH]c2ccccc21	-6	0	-2	2	x	x
COc1ccc(N2CCN(C3CCCN(C(=O)c4csc(SC)n4)C3)CC2)cc1 (stereo unspecified)	-1	0	5	4.9*	1	9
O=[N+]([O-])c1cccc(C2SCCN2S(=O)(=O)c2ccc(Br)cc2)c1 (stereo unspecified)	5	0	12	5.8*	-1	-17
Cc1ccc(S(=O)(=O)n2ccn(C(=O)c3ccccc3Br)c2=O)cc1	-9	0	-3	4.9*	-1	-14
CCN(CC)C(=O)CN(c1ccccc1)S(=O)(=O)c1ccc(C)cc1	-3	0	13	6.4*	2	12
COc1cccc2c1OC1(C)C(C(=O)Nc3ccc(Cl)cc3)C2NC(=S)N1c1ccc(Cl)cc1 (stereo unspecified)	-1	0	2	2	x	x
CC(=O)Nc1ccc(S(=O)(=O)c2ccc([N+](=O)[O-])cc2)cc1	2	0	-6	-2	x	x

Bioassay records from PubChem BioAssay.
